Reference: PubChem BioAssay AID1159580 (chemical genetic matrix, 2015)
“And” between values parts separate entries of the source, which are not always exact repeats. Equal entries are not always repeated. Among all 5,500 compounds or so, about 2,000 (36%) were called active. Another 18% or so got no clear call; they are omitted. Rule as the data show it: active = normalized growth mostly below about 0.91 (no sharp cut-off); inconclusive = no clear call, values can overlap the other calls; inactive = mostly above about 0.92. Some of the results follow.

Assay: chemical genetic growth profiling, strain panel (AID 1159580);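 also: tested at 20 µM; growth read once vehicle control cultures reached saturation at 30 °C; 1 = growth at the plate median or of vehicle wells; lower values mean less growth of the strain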
Conditions: S. cerevisiae deletion strains, growth OD

Measured: normalized growth

CC[C@@]1(O)C[C@H](O)c2c(cc3c(c2O)C(=O)c2c(O)ccc(O)c2C3=O)[C@H]1C(=O)OC
active: locus YAL013W, strain DEP1, stronger effect = lower value 0.495 | locus YAL021C, strain ccr4, stronger effect = lower value 0.768 | locus YAL030W, strain snc1, stronger effect = lower value 0.908 | locus YBL061C, strain skt5, stronger effect = lower value 0.89 | locus YBR009C, strain hhf1, stronger effect = lower value 0.805 | locus YBR231C, strain swc5, stronger effect = lower value 0.751 | locus YCL011C, strain gbp2, stronger effect = lower value 0.874 | locus YCL016C, strain dcc1, stronger effect = lower value 0.607 | locus YCL029C, strain bik1, stronger effect = lower value 0.873 | locus YDL035C, strain GPR1, stronger effect = lower value 0.779 | locus YDL074C, strain BRE1, stronger effect = lower value 0.588 | locus YDL101C, strain DUN1, stronger effect = lower value 0.659 | locus YDL134C, strain PPH21, stronger effect = lower value 0.622 | locus YDL185W, strain tfp1, stronger effect = lower value 0.774 | locus YDL192W, strain arf1, stronger effect = lower value 0.735 | locus YDR069C, strain doa4, stronger effect = lower value 0.896 | locus YDR101C, strain arx1, stronger effect = lower value 0.848 | locus YDR137W, strain rgp1, stronger effect = lower value 0.707 | locus YDR150W, strain NUM1, stronger effect = lower value 0.879 | locus YDR162C, strain NBP2, stronger effect = lower value 0.414 | locus YDR195W, strain ref2 1.28 [resistant] | locus YDR318W, strain mcm21, stronger effect = lower value 0.861 | locus YDR388W, stronger effect = lower value 0.811 | locus YDR502C, strain sam2, stronger effect = lower value 0.7 | locus YEL061C, strain CIN8, stronger effect = lower value 0.7 | locus YER015W, strain faa2, stronger effect = lower value 0.894 | locus YER016W, strain bim1, stronger effect = lower value 0.909 | locus YER155C, strain BEM2, stronger effect = lower value 0.638 | locus YER167W, strain BCK2, stronger effect = lower value 0.713 | locus YFR010W, strain ubp6, stronger effect = lower value 0.894 | locus YGL086W, strain mad1, stronger effect = lower value 0.718 | locus YGL248W, strain PDE1, stronger effect = lower value 0.682 | locus YGL253W, strain hxk2, stronger effect = lower value 0.825 | locus YGR135W, strain pre9, stronger effect = lower value 0.818 | locus YHR027C, strain rpn1, stronger effect = lower value 0.713 | locus YHR079C, strain IRE1 (second series), stronger effect = lower value 0.856 | locus YHR094C, strain hxt1, stronger effect = lower value 0.88 | locus YHR129C, strain ARP1, stronger effect = lower value 0.638 | locus YHR200W, strain rpn10, stronger effect = lower value 0.771 | locus YIL066C, strain RNR3, stronger effect = lower value 0.421 | locus YIL073C, strain SPO22, stronger effect = lower value 0.593 | locus YIL125W, strain kgd1, stronger effect = lower value 0.861 | locus YIR030C, strain dcg1, stronger effect = lower value 0.908 | locus YJL092W, strain hpr5, stronger effect = lower value 0.734 | locus YJL095W, strain BCK1 (second series), stronger effect = lower value 0.912 | locus YJL115W, strain asf1, stronger effect = lower value 0.394 | locus YJL134W, strain LCB3, stronger effect = lower value 0.905 | locus YJL164C, strain tpk1, stronger effect = lower value 0.887 | locus YJL166W, strain qcr8, stronger effect = lower value 0.838 | locus YJL187C, strain SWE1 (second series), stronger effect = lower value 0.344 | locus YJR043C, strain POL32, stronger effect = lower value 0.696 | locus YKL009W, strain mrt4, stronger effect = lower value 1.54 [resistant] | locus YKL085W, strain MDH1 (second series), stronger effect = lower value 0.818 | locus YKL085W, strain MDH1, stronger effect = lower value 0.818 | locus YKL160W, strain elf1, stronger effect = lower value 0.9 | locus YKR001C, strain vps1, stronger effect = lower value 0.354 | locus YLR027C, strain aat2, stronger effect = lower value 0.869 | locus YLR039C, strain RIC1, stronger effect = lower value 0.395 | locus YLR058C, strain SHM2, stronger effect = lower value 0.643 | locus YLR221C, strain rsa3, stronger effect = lower value 0.901 | locus YLR258W, strain gsy2, stronger effect = lower value 0.9 | locus YLR262C, strain YPT6 (second series), stronger effect = lower value 0.795 | locus YLR268W, strain sec22, stronger effect = lower value 0.545 | locus YLR320W, strain mms22, stronger effect = lower value 0.216 | locus YLR418C, strain cdc73, stronger effect = lower value 0.56 | locus YML016C, strain PPZ1, stronger effect = lower value 0.815 | locus YML032C, strain rad52, stronger effect = lower value 0.175 | locus YML124C, strain tub3, stronger effect = lower value 0.808 | locus YMR058W, strain fet3, stronger effect = lower value 0.815 | locus YMR078C, strain ctf18, stronger effect = lower value 0.335 | locus YMR223W, strain ubp8, stronger effect = lower value 0.602 | locus YNL067W, strain RPL9B, stronger effect = lower value 0.691 | locus YNL209W, strain ssb2, stronger effect = lower value 0.895 | locus YNL233W, strain BNI4, stronger effect = lower value 0.511 | locus YNL248C, strain rpa49, stronger effect = lower value 0.706 | locus YNL250W, strain rad50, stronger effect = lower value 0.144 | locus YNL271C, strain bni1, stronger effect = lower value 0.885 | locus YNL298W, strain CLA4, stronger effect = lower value 0.891 | locus YNL307C, strain MCK1, stronger effect = lower value 0.785 | locus YNL322C, strain KRE1, stronger effect = lower value 0.751 | locus YNR052C, strain pop2, stronger effect = lower value 0.666 | locus YOL147C, strain pex11, stronger effect = lower value 0.802 | locus YOR061W, strain CKA2, stronger effect = lower value 0.793 | locus YOR069W, strain VPS5, stronger effect = lower value 0.577 | locus YOR070C, strain gyp1, stronger effect = lower value 0.877 | locus YOR083W, strain WHI5, stronger effect = lower value 0.806 | locus YOR106W, strain vam3, stronger effect = lower value 0.593 | locus YOR136W, strain idh2, stronger effect = lower value 0.877 | locus YOR144C, strain elg1, stronger effect = lower value 0.812 | locus YOR184W, strain ser1, stronger effect = lower value 0.426 | locus YOR270C, strain vph1, stronger effect = lower value 0.409 | locus YPL051W, strain arl3, stronger effect = lower value 0.685 | locus YPL055C, strain LGE1, stronger effect = lower value 0.146 | locus YPL106C, strain sse1, stronger effect = lower value 1.21 [resistant] | locus YPR141C, strain kar3, stronger effect = lower value 0.912 | locus YPR163C, strain tif3, stronger effect = lower value 0.72 | locus YPR167C, strain met16, stronger effect = lower value 0.597 | strain wtn01, stronger effect = lower value 0.703
0.21 (active) and 0.986 (inactive): locus YJL095W, strain BCK1, stronger effect = lower value
inactive: locus YAL026C, strain drs2, stronger effect = lower value 0.936 | locus YBR021W, strain FUR4, stronger effect = lower value 1.06 | locus YBR023C, strain chs3, stronger effect = lower value 0.924 | locus YBR171W, strain sec66, stronger effect = lower value 1.02 | locus YBR229C, strain ROT2, stronger effect = lower value 0.931 | locus YBR279W, strain paf1, stronger effect = lower value 0.964 | locus YCL069W, strain vba3, stronger effect = lower value 0.993 | locus YCR088W, strain abp1, stronger effect = lower value 0.963 | locus YDL005C, strain med2, stronger effect = lower value 1.01 | locus YDL040C, strain nat1, stronger effect = lower value 0.967 | locus YDR001C, strain nth1, stronger effect = lower value 1 | locus YDR159W, strain sac3, stronger effect = lower value 0.873 | locus YDR297W, strain sur2, stronger effect = lower value 0.94 | locus YDR334W, strain swr1, stronger effect = lower value 1.01 | locus YDR335W, strain msn5, stronger effect = lower value 0.961 | locus YDR392W, strain spt3, stronger effect = lower value 0.799 | locus YEL003W, strain gim4, stronger effect = lower value 0.958 | locus YEL037C, strain rad23, stronger effect = lower value 0.997 | locus YEL061C, strain CIN8 (second series), stronger effect = lower value 1.01 | locus YER110C, stronger effect = lower value 0.98 | locus YER111C, strain swi4, stronger effect = lower value 1.03 | locus YER155C, strain BEM2 (second series), stronger effect = lower value 1.06 | locus YGL078C, strain dbp3, stronger effect = lower value 0.935 | locus YGL167C, strain pmr1, stronger effect = lower value 0.976 | locus YGL173C, strain kem1, stronger effect = lower value 0.906 | locus YGL227W, strain vid30, stronger effect = lower value 1.01 | locus YGL240W, strain doc1, stronger effect = lower value 0.894 | locus YGR252W, strain gcn5, stronger effect = lower value 0.832 | locus YHR013C, strain ard1, stronger effect = lower value 1 | locus YHR030C, strain SLT2, stronger effect = lower value 0.97 | locus YHR079C, strain IRE1, stronger effect = lower value 0.984 | locus YHR142W, strain chs7, stronger effect = lower value 0.883 | locus YJL129C, strain trk1, stronger effect = lower value 0.989 | locus YJL154C, strain vps35, stronger effect = lower value 0.996 | locus YJL168C, strain set2, stronger effect = lower value 0.942 | locus YJR066W, strain TOR1, stronger effect = lower value 0.941 | locus YKR026C, strain gcn3, stronger effect = lower value 0.994 | locus YKR091W, strain srl3, stronger effect = lower value 1 | locus YLL001W, strain dnm1, stronger effect = lower value 0.953 | locus YLL026W, stronger effect = lower value 0.956 | locus YLL041C, strain sdh2, stronger effect = lower value 0.982 | locus YLR102C, strain apc9, stronger effect = lower value 0.984 | locus YLR113W, strain HOG1, stronger effect = lower value 0.971 | locus YLR342W, strain FKS1 (second series), stronger effect = lower value 0.857 | locus YLR342W, strain FKS1, stronger effect = lower value 0.958 | locus YLR357W, strain rsc2, stronger effect = lower value 1.01 | locus YLR370C, strain arc18, stronger effect = lower value 0.96 | locus YLR371W, strain rom2, stronger effect = lower value 0.991 | locus YLR384C, strain iki3, stronger effect = lower value 1.02 | locus YML120C, strain ndi1, stronger effect = lower value 0.962 | locus YMR125W, strain sto1, stronger effect = lower value 1.08 | locus YMR129W, stronger effect = lower value 0.997 | locus YMR205C, strain PFK2, stronger effect = lower value 0.983 | locus YMR231W, strain pep5, stronger effect = lower value 1.01 | locus YMR307W, strain GAS1, stronger effect = lower value 0.641 | locus YNL071W, strain lat1, stronger effect = lower value 0.932 | locus YNL183C, strain NPR1, stronger effect = lower value 0.929 | locus YNL322C, strain KRE1 (second series), stronger effect = lower value 0.919 | locus YNR049C, strain mso1, stronger effect = lower value 0.976 | locus YOL012C, strain htz1 0.287 | locus YOR001W, strain rrp6, stronger effect = lower value 0.943 | locus YOR080W, strain dia2, stronger effect = lower value 0.941 | locus YOR231W, strain MKK1, stronger effect = lower value 0.981 | locus YOR265W, strain rbl2, stronger effect = lower value 0.938 | locus YOR290C, strain snf2, stronger effect = lower value 0.911 | locus YOR316C, strain cot1, stronger effect = lower value 1 | locus YPL078C, strain atp4, stronger effect = lower value 0.961 | locus YPL240C, strain hsp82, stronger effect = lower value 0.979 | locus YPL256C, strain CLN2, stronger effect = lower value 0.995 | locus YPR119W, strain clb2, stronger effect = lower value 0.952
